# What was measured:
# [1] = molecular target: Sphingosine kinase 1 (Homo sapiens) (UniProt Q9NYA1); conditions: at 1 µM;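 also: mean SPHK1 inhibition value reported from the GSK PKIS kinase panel screen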
# [2] = molecular target: T1, Sphingosine kinase 2 (Homo sapiens) (UniProt Q9NRA0); conditions: at 0.1 µM
# T1 sequence (whole entry): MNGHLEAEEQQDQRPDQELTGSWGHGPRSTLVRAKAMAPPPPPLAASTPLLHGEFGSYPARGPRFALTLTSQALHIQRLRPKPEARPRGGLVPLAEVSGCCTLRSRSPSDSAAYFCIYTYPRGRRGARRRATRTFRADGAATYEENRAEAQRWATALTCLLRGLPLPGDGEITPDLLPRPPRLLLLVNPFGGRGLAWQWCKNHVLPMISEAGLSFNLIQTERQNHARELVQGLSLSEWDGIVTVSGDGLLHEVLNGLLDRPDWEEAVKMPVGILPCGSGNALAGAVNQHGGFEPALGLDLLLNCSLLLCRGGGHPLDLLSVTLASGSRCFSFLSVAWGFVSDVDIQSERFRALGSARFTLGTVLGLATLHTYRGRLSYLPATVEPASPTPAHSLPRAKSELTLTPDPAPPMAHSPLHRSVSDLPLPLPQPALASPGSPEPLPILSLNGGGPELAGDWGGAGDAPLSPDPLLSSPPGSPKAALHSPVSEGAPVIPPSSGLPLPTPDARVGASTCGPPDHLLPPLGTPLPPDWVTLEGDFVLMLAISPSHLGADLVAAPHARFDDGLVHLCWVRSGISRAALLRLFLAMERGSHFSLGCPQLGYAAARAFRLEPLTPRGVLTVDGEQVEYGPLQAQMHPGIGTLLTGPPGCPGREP
# [3] = molecular target: T1, Sphingosine kinase 2 (Homo sapiens); conditions: at 1 µM
# [4] = molecular target: Casein kinase II subunit alpha (Homo sapiens) (UniProt P68400); conditions: at 0.1 µM
# Chain of Casein kinase II subunit alpha (Homo sapiens) (P68400 whole entry, looked up): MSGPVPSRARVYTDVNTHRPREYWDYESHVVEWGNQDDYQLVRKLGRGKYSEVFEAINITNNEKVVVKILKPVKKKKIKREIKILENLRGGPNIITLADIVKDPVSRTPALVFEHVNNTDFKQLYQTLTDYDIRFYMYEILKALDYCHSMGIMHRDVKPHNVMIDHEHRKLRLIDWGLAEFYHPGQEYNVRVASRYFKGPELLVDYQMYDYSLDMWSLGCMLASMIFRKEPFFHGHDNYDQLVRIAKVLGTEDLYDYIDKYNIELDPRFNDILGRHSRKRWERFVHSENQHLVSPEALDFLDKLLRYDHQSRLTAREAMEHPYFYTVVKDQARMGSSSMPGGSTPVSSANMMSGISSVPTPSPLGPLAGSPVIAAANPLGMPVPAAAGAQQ
# [5] = molecular target: Casein kinase II subunit alpha (Homo sapiens) (UniProt P68400); conditions: at 1 µM
# [6] = molecular target: T2, Inhibitor of nuclear factor kappa-B kinase subunit alpha (Homo sapiens) (UniProt O15111); conditions: at 0.1 µM
# T2 sequence (whole entry): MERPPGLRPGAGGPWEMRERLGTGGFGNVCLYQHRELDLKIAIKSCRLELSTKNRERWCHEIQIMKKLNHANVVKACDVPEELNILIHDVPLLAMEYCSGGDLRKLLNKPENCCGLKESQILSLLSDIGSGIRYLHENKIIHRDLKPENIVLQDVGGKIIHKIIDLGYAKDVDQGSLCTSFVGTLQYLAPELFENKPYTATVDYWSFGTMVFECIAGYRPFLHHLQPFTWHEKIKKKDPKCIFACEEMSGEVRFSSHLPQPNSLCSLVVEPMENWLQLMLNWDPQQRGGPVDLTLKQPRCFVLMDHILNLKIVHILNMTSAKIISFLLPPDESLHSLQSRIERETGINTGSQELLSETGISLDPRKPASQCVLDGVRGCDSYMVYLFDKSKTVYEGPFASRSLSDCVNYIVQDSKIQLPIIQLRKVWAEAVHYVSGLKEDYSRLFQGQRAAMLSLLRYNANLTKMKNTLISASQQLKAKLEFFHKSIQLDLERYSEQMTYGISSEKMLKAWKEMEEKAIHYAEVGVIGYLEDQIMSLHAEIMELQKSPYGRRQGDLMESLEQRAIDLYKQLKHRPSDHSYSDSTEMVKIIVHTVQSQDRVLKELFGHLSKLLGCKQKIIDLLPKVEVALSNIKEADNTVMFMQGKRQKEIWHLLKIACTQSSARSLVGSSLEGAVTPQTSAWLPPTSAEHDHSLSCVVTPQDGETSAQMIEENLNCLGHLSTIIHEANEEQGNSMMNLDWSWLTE
# [7] = molecular target: T2, Inhibitor of nuclear factor kappa-B kinase subunit alpha (Homo sapiens); conditions: at 1 µM
# [8] = molecular target: T3, Inhibitor of nuclear factor kappa-B kinase subunit beta (Homo sapiens) (UniProt O14920); conditions: at 0.1 µM
# T3 sequence (whole entry): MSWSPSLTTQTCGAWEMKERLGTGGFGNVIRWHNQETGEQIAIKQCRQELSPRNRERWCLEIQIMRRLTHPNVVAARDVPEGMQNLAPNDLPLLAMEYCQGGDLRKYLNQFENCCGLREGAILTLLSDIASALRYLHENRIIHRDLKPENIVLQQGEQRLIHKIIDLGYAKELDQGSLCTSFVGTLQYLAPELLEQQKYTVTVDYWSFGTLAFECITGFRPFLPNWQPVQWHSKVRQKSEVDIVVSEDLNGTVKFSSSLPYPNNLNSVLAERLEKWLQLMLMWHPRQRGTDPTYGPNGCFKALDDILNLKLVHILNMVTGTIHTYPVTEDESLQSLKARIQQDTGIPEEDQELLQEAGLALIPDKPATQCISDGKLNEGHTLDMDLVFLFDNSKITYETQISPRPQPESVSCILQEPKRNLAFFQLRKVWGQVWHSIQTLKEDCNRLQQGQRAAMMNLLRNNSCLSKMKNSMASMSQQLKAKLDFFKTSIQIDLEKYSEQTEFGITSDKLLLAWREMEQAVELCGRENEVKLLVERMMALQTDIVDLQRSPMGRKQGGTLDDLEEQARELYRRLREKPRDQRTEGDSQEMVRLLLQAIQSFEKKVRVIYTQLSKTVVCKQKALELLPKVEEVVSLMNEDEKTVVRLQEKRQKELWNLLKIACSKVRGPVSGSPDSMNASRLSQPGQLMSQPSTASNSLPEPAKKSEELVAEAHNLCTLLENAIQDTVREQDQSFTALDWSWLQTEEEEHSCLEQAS
# [9] = molecular target: T3, Inhibitor of nuclear factor kappa-B kinase subunit beta (Homo sapiens); conditions: at 1 µM
# [10] = molecular target: T4, Inhibitor of nuclear factor kappa-B kinase subunit epsilon (Homo sapiens) (UniProt Q14164); conditions: at 0.1 µM
# T4 sequence (whole entry): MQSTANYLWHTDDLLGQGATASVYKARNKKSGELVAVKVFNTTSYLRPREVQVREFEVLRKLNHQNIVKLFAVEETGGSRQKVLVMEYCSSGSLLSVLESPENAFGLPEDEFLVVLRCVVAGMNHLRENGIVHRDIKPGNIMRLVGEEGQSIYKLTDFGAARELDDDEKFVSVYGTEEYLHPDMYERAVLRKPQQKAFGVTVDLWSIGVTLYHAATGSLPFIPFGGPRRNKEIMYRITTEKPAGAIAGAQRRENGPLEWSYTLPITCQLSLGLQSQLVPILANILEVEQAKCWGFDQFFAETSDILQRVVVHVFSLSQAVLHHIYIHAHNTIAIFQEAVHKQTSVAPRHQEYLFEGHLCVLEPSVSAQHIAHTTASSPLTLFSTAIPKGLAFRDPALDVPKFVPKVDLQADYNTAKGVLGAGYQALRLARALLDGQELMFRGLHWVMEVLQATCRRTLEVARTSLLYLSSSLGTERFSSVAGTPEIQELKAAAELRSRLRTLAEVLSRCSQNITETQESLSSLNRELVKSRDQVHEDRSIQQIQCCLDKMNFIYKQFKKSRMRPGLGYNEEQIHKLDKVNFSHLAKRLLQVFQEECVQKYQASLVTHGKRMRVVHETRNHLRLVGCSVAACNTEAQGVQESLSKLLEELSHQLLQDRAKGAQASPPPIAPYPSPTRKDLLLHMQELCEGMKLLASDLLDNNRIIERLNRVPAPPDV
# [11] = molecular target: T4, Inhibitor of nuclear factor kappa-B kinase subunit epsilon (Homo sapiens); conditions: at 1 µM
# [12] = molecular target: T5, Serine/threonine-protein kinase Nek1 (Homo sapiens) (UniProt Q96PY6); conditions: at 0.1 µM
# T5 sequence (whole entry): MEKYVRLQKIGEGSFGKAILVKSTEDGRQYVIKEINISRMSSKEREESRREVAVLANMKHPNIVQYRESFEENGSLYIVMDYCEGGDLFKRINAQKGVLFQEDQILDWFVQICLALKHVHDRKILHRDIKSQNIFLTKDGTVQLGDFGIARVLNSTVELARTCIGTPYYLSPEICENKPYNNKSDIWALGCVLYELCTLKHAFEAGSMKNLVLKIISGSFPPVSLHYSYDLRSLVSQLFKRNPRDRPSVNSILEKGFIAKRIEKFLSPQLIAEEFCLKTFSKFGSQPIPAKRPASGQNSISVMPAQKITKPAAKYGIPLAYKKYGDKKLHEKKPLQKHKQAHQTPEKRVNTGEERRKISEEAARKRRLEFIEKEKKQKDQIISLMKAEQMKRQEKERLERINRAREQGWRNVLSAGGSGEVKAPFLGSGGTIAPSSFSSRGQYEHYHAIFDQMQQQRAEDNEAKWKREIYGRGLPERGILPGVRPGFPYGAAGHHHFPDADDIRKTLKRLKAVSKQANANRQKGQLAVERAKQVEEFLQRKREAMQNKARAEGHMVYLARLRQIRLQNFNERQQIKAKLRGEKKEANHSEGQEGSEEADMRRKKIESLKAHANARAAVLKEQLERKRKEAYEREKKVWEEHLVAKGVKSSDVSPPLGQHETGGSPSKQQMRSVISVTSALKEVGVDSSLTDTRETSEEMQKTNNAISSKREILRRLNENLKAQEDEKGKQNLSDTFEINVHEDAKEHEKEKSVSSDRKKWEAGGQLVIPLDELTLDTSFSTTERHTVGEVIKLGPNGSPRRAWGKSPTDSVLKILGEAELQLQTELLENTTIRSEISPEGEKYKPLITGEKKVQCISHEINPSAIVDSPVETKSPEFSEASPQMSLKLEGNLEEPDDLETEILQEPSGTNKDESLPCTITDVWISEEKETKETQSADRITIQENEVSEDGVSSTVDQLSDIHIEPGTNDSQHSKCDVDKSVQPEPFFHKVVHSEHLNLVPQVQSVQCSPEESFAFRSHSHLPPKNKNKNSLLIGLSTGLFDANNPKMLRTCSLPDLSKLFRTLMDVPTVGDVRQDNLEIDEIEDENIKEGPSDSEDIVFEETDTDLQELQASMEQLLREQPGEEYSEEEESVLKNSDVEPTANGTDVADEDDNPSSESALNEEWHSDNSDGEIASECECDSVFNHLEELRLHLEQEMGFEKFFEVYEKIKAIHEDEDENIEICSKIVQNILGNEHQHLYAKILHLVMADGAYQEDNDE
# [13] = molecular target: T5, Serine/threonine-protein kinase Nek1 (Homo sapiens); conditions: at 1 µM
# [14] = molecular target: T6, Serine/threonine-protein kinase Nek2 (Homo sapiens) (UniProt P51955); conditions: at 0.1 µM
# T6 sequence (whole entry): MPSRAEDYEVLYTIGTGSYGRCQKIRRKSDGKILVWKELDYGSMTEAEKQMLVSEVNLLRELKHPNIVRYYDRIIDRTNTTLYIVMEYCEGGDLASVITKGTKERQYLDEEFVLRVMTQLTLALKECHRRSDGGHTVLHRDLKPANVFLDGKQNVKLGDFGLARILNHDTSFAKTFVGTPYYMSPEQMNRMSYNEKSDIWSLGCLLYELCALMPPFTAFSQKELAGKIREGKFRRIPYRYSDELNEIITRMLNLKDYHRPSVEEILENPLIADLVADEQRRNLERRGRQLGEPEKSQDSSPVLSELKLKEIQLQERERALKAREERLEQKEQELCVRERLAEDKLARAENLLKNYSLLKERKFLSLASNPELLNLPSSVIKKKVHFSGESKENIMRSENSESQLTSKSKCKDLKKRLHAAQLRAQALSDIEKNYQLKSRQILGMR
# [15] = molecular target: T6, Serine/threonine-protein kinase Nek2 (Homo sapiens); conditions: at 1 µM
# [16] = molecular target: Serine/threonine-protein kinase Nek6 (Homo sapiens) (UniProt Q9HC98); conditions: at 0.1 µM
# Chain of Serine/threonine-protein kinase Nek6 (Homo sapiens) (Q9HC98 whole entry): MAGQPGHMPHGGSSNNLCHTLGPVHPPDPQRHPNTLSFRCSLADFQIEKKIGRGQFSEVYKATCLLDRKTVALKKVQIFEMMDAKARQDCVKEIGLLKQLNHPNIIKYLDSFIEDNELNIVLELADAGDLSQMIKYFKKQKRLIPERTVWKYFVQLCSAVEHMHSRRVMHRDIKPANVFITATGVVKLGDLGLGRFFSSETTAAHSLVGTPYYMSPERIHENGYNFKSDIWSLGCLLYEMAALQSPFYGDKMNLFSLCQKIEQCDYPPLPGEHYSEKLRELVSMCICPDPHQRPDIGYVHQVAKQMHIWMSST
# [17] = molecular target: Serine/threonine-protein kinase Nek6 (Homo sapiens) (UniProt Q9HC98); conditions: at 1 µM
# [18] = molecular target: Serine/threonine-protein kinase Nek7 (Homo sapiens) (UniProt Q8TDX7); conditions: at 0.1 µM
# Chain of Serine/threonine-protein kinase Nek7 (Homo sapiens) (Q8TDX7 whole entry, looked up): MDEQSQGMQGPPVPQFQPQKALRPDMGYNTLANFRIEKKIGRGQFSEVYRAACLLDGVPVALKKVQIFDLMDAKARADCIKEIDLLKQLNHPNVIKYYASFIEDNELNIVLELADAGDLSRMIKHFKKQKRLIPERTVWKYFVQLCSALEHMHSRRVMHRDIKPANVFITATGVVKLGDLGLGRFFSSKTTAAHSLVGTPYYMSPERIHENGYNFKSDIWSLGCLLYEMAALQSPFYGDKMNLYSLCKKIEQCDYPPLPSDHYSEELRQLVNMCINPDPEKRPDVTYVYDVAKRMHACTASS
# [19] = molecular target: Serine/threonine-protein kinase Nek7 (Homo sapiens) (UniProt Q8TDX7); conditions: at 1 µM
# [20] = molecular target: T7, Serine/threonine-protein kinase Nek9 (Homo sapiens) (UniProt Q8TD19); conditions: at 0.1 µM;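 also: reported value is the mean percent inhibition of NEK9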
# T7 sequence (whole entry): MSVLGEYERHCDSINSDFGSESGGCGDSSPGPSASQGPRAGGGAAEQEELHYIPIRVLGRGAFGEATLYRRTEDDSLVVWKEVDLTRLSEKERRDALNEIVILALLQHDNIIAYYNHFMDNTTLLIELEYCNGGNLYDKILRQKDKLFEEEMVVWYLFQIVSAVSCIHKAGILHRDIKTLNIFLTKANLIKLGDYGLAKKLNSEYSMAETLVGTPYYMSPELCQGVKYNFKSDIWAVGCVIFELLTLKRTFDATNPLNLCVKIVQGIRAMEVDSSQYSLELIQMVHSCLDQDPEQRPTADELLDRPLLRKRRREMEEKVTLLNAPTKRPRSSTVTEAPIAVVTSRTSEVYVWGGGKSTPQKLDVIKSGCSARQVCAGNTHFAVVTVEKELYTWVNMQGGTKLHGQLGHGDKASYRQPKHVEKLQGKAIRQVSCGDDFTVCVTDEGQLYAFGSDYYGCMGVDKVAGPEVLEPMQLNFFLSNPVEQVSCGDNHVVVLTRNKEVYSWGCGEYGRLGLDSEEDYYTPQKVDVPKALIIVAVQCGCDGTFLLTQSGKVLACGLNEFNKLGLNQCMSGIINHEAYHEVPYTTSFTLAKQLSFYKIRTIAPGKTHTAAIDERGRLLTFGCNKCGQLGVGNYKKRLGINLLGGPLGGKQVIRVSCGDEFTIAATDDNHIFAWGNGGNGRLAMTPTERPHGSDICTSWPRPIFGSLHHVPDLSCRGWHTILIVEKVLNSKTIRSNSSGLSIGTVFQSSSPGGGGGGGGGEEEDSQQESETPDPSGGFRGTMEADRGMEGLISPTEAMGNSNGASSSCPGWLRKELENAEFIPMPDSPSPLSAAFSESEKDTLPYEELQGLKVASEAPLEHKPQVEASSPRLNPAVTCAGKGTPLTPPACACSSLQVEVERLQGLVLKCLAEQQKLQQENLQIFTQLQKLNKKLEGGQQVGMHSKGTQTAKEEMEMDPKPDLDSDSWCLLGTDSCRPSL
# Chain of Sphingosine kinase 1 (Homo sapiens) (Q9NYA1 whole entry): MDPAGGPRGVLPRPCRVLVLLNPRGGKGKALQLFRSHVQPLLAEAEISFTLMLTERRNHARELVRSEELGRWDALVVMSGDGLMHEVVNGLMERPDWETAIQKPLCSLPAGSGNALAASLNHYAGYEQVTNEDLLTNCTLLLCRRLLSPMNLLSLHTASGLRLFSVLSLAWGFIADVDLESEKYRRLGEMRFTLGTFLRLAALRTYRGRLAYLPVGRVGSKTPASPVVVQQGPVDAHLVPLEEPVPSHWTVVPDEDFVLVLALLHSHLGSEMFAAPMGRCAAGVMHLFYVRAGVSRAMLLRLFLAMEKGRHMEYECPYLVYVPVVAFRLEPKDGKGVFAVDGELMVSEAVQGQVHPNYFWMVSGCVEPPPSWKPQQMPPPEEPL
structure (smiles),measurement,setting,value
CN(C)c1ccc2c(c1)/C(=C/Nc1ccc(S(N)(=O)=O)cc1)C(=O)N2,inhibition,[1],-2.05%
same,inhibition,[2],0.7%
same,inhibition,[3],0.06%
same,inhibition,[4],2.93%
same,inhibition,[5],18%
same,inhibition,[6],1.67%
same,inhibition,[7],6.64%
same,inhibition,[8],2.49%
same,inhibition,[9],1.1%
same,inhibition,[10],4.67%
same,inhibition,[11],23.1%
same,inhibition,[12],1.42%
same,inhibition,[13],2.38%
same,inhibition,[14],2.78%
same,inhibition,[15],3.05%
same,inhibition,[16],0.8%
same,inhibition,[17],2.13%
same,inhibition,[18],5.09%
same,inhibition,[19],3.01%
same,inhibition,[20],-1.19%

# — ChEMBL document CHEMBL1961873, “Compounds: GSK PKIS; Assays: Nanosyn kinase panel” (2012)
